# USP17 block – inhibitors of human USP17 deubiquitinase | purified USP17, Ub-rhodamine cleavage fluorescence, 3 h | Ubiquitin carboxyl-terminal hydrolase 17-like protein 5 (Homo sapiens), A8MUK1 | inhibition, % at 50 µM | 47,000 compounds, 6.5% hits | AID 1645855, 2021
# USP30 block – inhibitors of human USP30 deubiquitinase | purified USP30, Ub-rhodamine cleavage fluorescence | Ubiquitin carboxyl-terminal hydrolase 30 (Homo sapiens), Q70CQ3 | inhibition, % at 25 µM | 47,000 compounds, 5.3% hits
# Target sequence (Q70CQ3 whole entry, looked up): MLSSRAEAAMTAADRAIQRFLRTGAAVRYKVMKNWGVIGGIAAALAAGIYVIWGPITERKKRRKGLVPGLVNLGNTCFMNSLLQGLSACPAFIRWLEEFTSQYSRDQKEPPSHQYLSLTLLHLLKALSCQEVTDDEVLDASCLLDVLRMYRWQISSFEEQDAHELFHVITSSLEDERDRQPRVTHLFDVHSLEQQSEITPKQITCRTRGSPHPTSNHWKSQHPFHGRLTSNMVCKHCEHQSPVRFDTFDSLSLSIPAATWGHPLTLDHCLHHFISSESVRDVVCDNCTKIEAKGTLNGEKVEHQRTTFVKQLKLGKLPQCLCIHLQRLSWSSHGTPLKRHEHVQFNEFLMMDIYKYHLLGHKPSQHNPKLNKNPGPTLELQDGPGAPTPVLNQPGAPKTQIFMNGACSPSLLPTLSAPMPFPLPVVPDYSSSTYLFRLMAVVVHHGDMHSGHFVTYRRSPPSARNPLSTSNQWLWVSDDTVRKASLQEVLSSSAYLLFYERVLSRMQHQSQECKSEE
# USP28 block – inhibitors of human USP28 deubiquitinase. AID 1645857, 2021. Ubiquitin carboxyl-terminal hydrolase 28 (Homo sapiens), Q96RU2. purified USP28, Ub-rhodamine cleavage fluorescence, 30 min. inhibition, % at 25 µM. 47,000 compounds, 3% hits
# * hit, by the source's call; i = inactive; / = no result shown. Sampled rows, rich in hits. Any-hit rate of the full collection: about 11%. Rule as the data show it: active = inhibition above about 30%; inactive = the rest.
SMILES,USP17 block,USP30 block,USP28 block
CCCCn1c(=O)c(CCC(=O)OCC(=O)Nc2c(C)cc(C)cc2C)nc2ccccc21,-75.7,-289.8,-87.5
CCCCCn1c(SCC(=O)CC(=O)OCC)nc2cc(C(=O)NCc3ccco3)ccc2c1=O,34.2*,-100.7,-26.6
Cc1cc(-c2cnn(C)c2)cc(C2CCCN(C(=O)c3cnccn3)C2)n1 (configuration not stated),11.0,14.2,4.0
O=C(NCc1ccco1)c1ccc2c(c1)N(Cc1cccc(Cl)c1)C(=O)c1ccccc1S2,37.9*,-27.1,11.9
O=C(c1ccco1)N1CCC2(CC1)CC1(CO2)Nc2ccccc2-n2cccc21 (configuration not stated),80.5*,-26.4,18.5
COc1cc2c(c(OC)c1OC)-c1ccc(NCc3ccc(F)cc3)c(=O)cc1[C@@H](NC(C)=O)CC2,-39.0,-123.4,-27.2
CC1CCCCN1S(=O)(=O)c1ccc(C(=O)Nc2ccc(S(N)(=O)=O)cc2)cc1 (configuration not stated),55.9*,71.5*,34.8*
O=C(Cn1cc(S(=O)(=O)N2CCOCC2)ccc1=O)Nc1ccc(F)cc1,9.6,17.8,8.3
O=C(c1ccccc1-c1ocnc1C(=O)N1CCN(c2ncccn2)CC1)N1CCCCC1,-3.1,-13.1,-8.6
CC(=O)N1[C@@H]2CN(S(=O)(=O)c3cccnc3)[C@@H]3CCC[C@H]1[C@]3(C)C2,-6.1,-2.9,-11.8
CCN1CCN(C2(CNC(=O)c3ccccc3Cl)CCCCC2)CC1,6.9,9.5,3.8
CC(C)C(=O)N1CCN(C(=O)Nc2ccccc2)CC2(CC(=O)N(C)C2)C1 (configuration not stated),-17.1,4.0,-9.1
Cc1cc(-c2cnc(N(C)C)nc2-c2ccc(CNC(=O)CC3CCCCC3)cc2)on1,-11.1,-83.6,-18.9
O=C(CCC(=O)c1ccc(F)cc1)Nc1ccccc1F,-8.8,-3.1,2.0
CC(=O)N1CCCC(c2nc(C)cc(-c3cc(F)ccc3C(=O)O)n2)C1 (configuration not stated),7.1,63.7*,7.4
COCCn1cc(OC(=O)c2ccc(F)cc2)c2c1nc(-c1ccc(F)cc1)n1c3ccccc3nc21,-111.6,-283.7,-92.7
NC(=O)C1CCN(C(=O)c2ccc3nc(-n4cccc4)sc3c2)CC1,-3.3,-30.2,-3.7
N#Cc1cn(CC(=O)N2CCc3ccccc32)c2ccccc12,-18.3,53.3*,51.9*
O=C(c1cc(C2CC2)[nH]n1)N1CCN(Cc2ccc3c(c2)OCO3)CC1,-9.9,4.5,6.4
Cn1c(C(=O)O)c(CNCCC2=CCCCC2)c2ccccc21,-17.3,-14.4,-19.8
CC1NC(=O)[C@H]2C[C@H](C(=O)Nc3ccc(Cl)cc3)[C@@H]1N2Cc1ccccc1 (some centres not stated),-6.8,1.1,-14.0
CCn1c(C(=O)O)c(CNCc2ccc3c(c2)OCO3)c2ccccc21,6.6,4.0,4.1
COc1cccc(NC(=O)CC2Sc3ccccc3NC2=O)c1 (configuration not stated),31.8*,38.6*,17.0
O=S(=O)(Nc1cccc(-c2nnc(Cc3ccc4c(c3)OCO4)o2)c1)c1ccccc1,10.7,27.4,31.5*
Cc1nc(Nc2ncccc2C)cc(C2CCCN2C(=O)c2ccn[nH]2)n1 (configuration not stated),13.7,20.5,12.4
SMILES,USP17 block,USP30 block,USP28 block
CC(NC(=O)Cc1cc(-c2ccc(F)cc2)on1)c1ccccc1 (configuration not stated),30.6*,20.6,5.5
O=C(CSc1nnc(-c2cc3ccccc3[nH]2)o1)Nc1cccc(F)c1,-38.4,-84.7,-20.8
CCOC(=O)N1CCC(NC(=O)c2cn(-c3ccc(C)cc3)nn2)CC1,60.0*,/,/
Cc1cc(-c2cnc(NCc3cccc(F)c3)nc2[C@@H]2CCCO2)on1,17.8,21.2,35.1*
CN1C(=O)OC[C@@H]2CCN(S(=O)(=O)c3ccc(-c4ccccc4)cc3)C[C@H]21,21.9,16.4,-8.9
CCC(=O)Nc1ccc2c(c1)nc(CN1CCCCCC1)n2C,-7.8,-15.5,-6.1
Cc1cc(F)ccc1NC(=O)CCc1nc(CSc2nnc(-c3ccco3)o2)no1,-17.5,0.0,-0.1
COc1ccc(CCn2cnc3c([nH]c4ccccc43)c2=O)cc1,34.0*,96.1*,35.1*
COc1ccc(-n2nnc(C(=O)Nc3ccc(F)cc3F)c2C)cc1,27.4,13.4,-1.4
O=C1CN(C(=O)COC(=O)CCCN2C(=O)c3cccc4cccc(c34)C2=O)c2ccccc2N1,61.6*,48.7*,46.4*
Clc1ccc(CCNc2nc3ccc(Cl)cc3n3cnnc23)cc1,-39.3,-66.0,-24.9
O=C1COc2ccccc2N1Cc1nc(-c2ccccc2)no1,23.7,14.3,24.3
O=c1c2ccccc2n(Cc2cccc([N+](=O)[O-])c2)c(=O)n1Cc1ccco1,-0.1,-22.6,-4.9
CC(C)C(=O)Nc1nc2ccc(CCC(=O)NCc3ccc4c(c3)OCO4)cc2s1,23.5,38.2*,23.3
O=c1c2ccc(F)cc2ncn1Cc1csc(-c2ccccc2)n1,29.8,-118.2,47.4*
COc1ccc2nc(NC(=O)Cc3c[nH]c4ccccc34)sc2c1,3.2,0.1,12.0
Cc1nc(CNC(=O)c2ccc(-c3noc(C4CC4)n3)cc2)no1,-11.2,-4.9,-8.9
COc1ccc(C(C(=O)NCc2ccccc2)N(C(=O)CCN2CCc3ccccc32)c2ccc(F)cc2)cc1OC (configuration not stated),-168.7,i,-246.7
COc1ccc(C2c3c(-c4ccccc4O)n[nH]c3C(=O)N2Cc2ccco2)cc1OC (configuration not stated),-5.3,-1.7,-8.3
O=C(NCCCN1CCc2ccccc2C1)c1cc2c(s1)CS(=O)(=O)C2,62.0*,-26.4,41.2*
O=C(Cn1c(=O)nc(-c2ccccc2)c2ccccc21)NCc1ccc2c(c1)OCO2,67.8*,8.9,31.1*
O=C(NCc1cccnc1)c1cccc(-c2ccc(N3CCCC3)nc2)c1,-1.1,/,/
Cc1c(C(=O)OCCOc2ccccc2)[nH]c2c1C(=O)CC(c1ccc(F)cc1)C2 (configuration not stated),-3.6,5.2,-11.1
COc1cccc(C(=O)Oc2ccc3c(=O)c(-c4ccc(OC)c(OC)c4)coc3c2)c1,79.5*,11.6,-3.7
CCOc1ccc(C(=O)N2CCC(Nc3cccnc3)C2)cc1 (configuration not stated),-15.3,-356.6,-92.9
SMILES,USP17 block,USP30 block,USP28 block
COc1ccc(NC(=O)c2cnn(-c3ccc(F)cc3)c2C)cc1,18.8,-14.7,18.0
CCC(=O)Nc1cccnc1-c1ccc(C(=O)Nc2cccc(OC)c2)cc1,-8.2,0.1,56.9*
CC1(C)CCC[C@]2(C)[C@@H](CCO)[C@](C)(O)CC[C@@H]12,-15.0,-18.0,-10.0
COc1cc(O)c2c(=O)oc3c(O)c(OC)cc(C)c3c2c1,-5.9,12.6,-8.8
Cc1nc(-c2ccccn2)sc1C(=O)Nc1cccc(C(=O)NC2CC2)c1,-12.1,-15.3,3.3
O=c1ccc(S(=O)(=O)N2CCCCCC2)cn1Cc1ccccc1F,-0.6,9.9,-1.2
N#Cc1ccccc1CN1CCCC2(Cc3ccccc3CNC2=O)C1 (configuration not stated),6.9,11.6,14.5

# Compound activity (PubChem BioAssay)
